Screens from PubChem.
HSD17B inhib = blocks hydroxysteroid 17-beta dehydrogenase activity; Q99714; recombinant HSD17B10, NADH fluorescence kinetic; Potency, µM (doses to about 57.1 µM), without a hit: at the top dose activity change, negative = inhibition, usual class: inhibitors; 75,000 tested, 7.6% active; AID 893;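 also: the protocol describes HADH2 (HSD17B10) and not the HSD17B4 of the title; potency is read from the fitted curve at half-maximal effect; % is scaled to controls: 0 for no effect and ±100 for the full control effect; nearly all actives have a fitted effect of over 70% in size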
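Activity followed as NADH fluorescence increase (ex 360, em 450 nm) every 30 seconds for 4 min, using final 90 uM beta-hydroxybutyryl CoA and 1 mM NAD+. Recombinant His-tagged enzyme, 20 nM, pH 9.0 Tris buffer, 15 min compound preincubation.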
4-MU autofl = compounds fluorescent in 4-MU spectral region; compound autofluorescence, 340/450 nm, 4-MU equivalents; stronger effect = higher value; max dye-equivalent concentration, M; 59,000 tested, 11% active; in the data active = max dye-equivalent concentration above about 10 nM; inconclusive = mostly about 1.1 nM to 9.6 nM
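Compounds in 100 mM Tris, pH 8.0, sat 15 min at room temperature before fluorescence was read at 340 nm excitation/450 nm emission; a per-plate six-point 4-MU standard curve converted signals to dye-equivalent concentration at each compound concentration.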
A350 fluor = compounds fluorescent in Alexa 350 spectral region; Compound autofluorescence, 340/450 nm, Alexa 350 dye-equivalents; stronger effect = higher value; max dye-equivalent concentration, M; 59,000 tested, 11% active; AID 590; in the data active = max dye-equivalent concentration above about 10 nM; inconclusive = mostly about 1.1 nM to 9.6 nM
CRE-bla Fsk = alters forskolin-stimulated CRE reporter signaling in CHO cells; AID 662; Potency, µM (top dose mostly 38.2 µM), for the others: at the highest dose activity change, negative = inhibition, hits mostly activators; 71,000 tested, 2.5% active; CHO CRE-bla reporter (cAMP response element driving beta-lactamase), forskolin EC10, beta-lactamase ratio; active = well fitted activation curve with a large enough effect in the signal ratio, with a control signal flat, not every such curve was filed as active; inconclusive = small, poorly fitted or top-dose-only effect, or effect the other way, or a change in a side signal; the % refers to the signal ratio; also: potency is read from the fitted curve at half-maximal effect; % of control where 0% means no effect
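Beta-lactamase reporter under a cAMP responsive element in CHO cells; compounds tested in titration series against EC10 NKH 477, 3 h at 37 °C. Read-out: CCF4 FRET ratio 460nm/530nm (excitation 405nm) giving %Activity, fitted to AC50.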
HADH2 inhib = blocks human hydroxyacyl-CoA dehydrogenase type II | Q99714 | recombinant HADH2, NADH fluorescence, beta-hydroxybutyryl-CoA | Potency, µM (top dose mostly 57.1 µM), for the others: top-dose activity change, negative = inhibition, most hits filed as inhibitors | 73,000 tested, 3.4% active; also: potency is read from the fitted curve at half-maximal effect; % is scaled to controls: 0 for no effect and ±100 for the full control effect; nearly all actives have a fitted effect of over 60% in size
Target sequence (Q99714 whole entry, looked up, one chain of several): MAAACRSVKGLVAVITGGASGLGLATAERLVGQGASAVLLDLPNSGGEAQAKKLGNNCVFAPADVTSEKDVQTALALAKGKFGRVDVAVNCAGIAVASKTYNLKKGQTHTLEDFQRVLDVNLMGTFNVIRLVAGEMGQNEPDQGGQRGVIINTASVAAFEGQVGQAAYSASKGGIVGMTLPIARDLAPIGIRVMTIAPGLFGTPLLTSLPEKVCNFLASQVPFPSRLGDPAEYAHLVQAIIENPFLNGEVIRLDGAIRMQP
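Activity measured as NADH fluorescence gain (360/450 nm), taken as the change between first and last reads of a 4-min kinetic run. Conditions: pH 9.0 Tris buffer, 20 nM E. coli-expressed His-tagged enzyme, 1 mM NAD+, 90 uM beta-hydroxybutyryl-CoA; 15-min compound preincubation.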
AID923 = qHTS Assay for Allosteric/Competitive Inhibitors of Caspase-1: Spectroscopic Profiling in AFC Spectral Region; compound fluorescence, AFC spectral region (405/520 nm); Potency, µM (doses to about 57.5 µM), for inactives: top-dose fluorescence increase, usual class: activators; 75,000 tested, 1.1% active; AID 923, 2007; also: potency is read from the fitted curve at half-maximal effect; 0% is about no effect
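Compound autofluorescence profiled at 405 nm ex/520 nm em during kinetic caspase 1 run (50 nM enzyme, 5 uM Ac-WEHD-AFC, HEPES pH 7.5, 10 mM DTT). Titration up to 57 uM; baseline from regression intercept, normalized to AFC standard curve.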
* hit, by the source's call; i = inactive; ? = inconclusive; . = not tested or not shown; [ ] = another dose, or the depositor's remark. Sampled rows, rich in hits. Any-hit rate of the full collection: about 14%. Unless noted, calls follow the shape of the dose curve; as a rule, active = well fitted curve in the direction sought with a large enough effect; inconclusive = small, poorly fitted or top-dose-only effect, or another doubt; inactive = no such curve, though single readings can be large; an effect the other way counts as inactive or inconclusive.

SMILES | HSD17B inhib | 4-MU autofl | A350 fluor | CRE-bla Fsk | HADH2 inhib | AID923
Cn1c(CN2CCOCC2)c(C#N)c2ccccc21 | ? | ? | ? | -15% | 1% | 0%
O=c1[nH]c2cc(Cl)ccc2c(O)c1-c1ccc(Oc2ccccc2)cc1 | -9% | i | i | -16% | -27% | -1%
COC(=O)c1cc(N2C(=O)C3C(C2=O)C2(C)C=CC3(C)O2)ccc1Cl (stereo unspecified) | ? | . | . | ? | ? | -1%
C=CCN1CCc2c(cc(O)c(O)c2Cl)[C@H](c2ccccc2)C1 | 25µM* | i | i | -16% | 1.3µM* | 1%
CCOC(=O)c1cccc(NC(=O)c2cccs2)c1 | -17% | i | i | 1% | -16% | 2%
Cc1ccnc(NS(=O)(=O)c2ccc(N=[N+]=[N-])cc2)n1 | 0%[11.4 µM] | i | i | -8%[7.6 µM] | 2%[11.4 µM] | 1%[11.5 µM]
Cc1cccn2c(=O)c(/C=C(\C#N)S(=O)(=O)c3ccccc3)c(N3CCN(C)CC3)nc12 | . | 1.9e-08M* | 2.1e-08M* | . | . | .
N#CCSc1nc(Nc2ccc3c(c2)OCO3)c2ccccc2n1 | -7% | 1.3e-07M* | 1.9e-07M* | ? | 37% | 12%
Cc1ccc(C2C(C(=O)c3sc(C)nc3C)=C(O)C(=O)N2CCCN(C)C)o1 (stereo unspecified) | 0% | 2.4e-07M* | 2.9e-07M* | ? | ? | 3%
Cc1sc2ncnc(SC(C)C#N)c2c1C (stereo unspecified) | -5% | i | ? | 5µM* | 3% | -2%
COCCOC(=O)c1c(C)n(C)c2ccc(OC(=O)C3CC3)cc12 | 4% | 1.2e-08M* | 1.8e-08M* | 18% | 4% | 0%
CCc1cccc(Nc2cc(C)nc3nc(C)nn23)c1 | 5% | . | . | 10µM* | 4% | -4%
COC(=O)c1ccc(C(/C=C/[C@@H](C)C(=O)N(C)Cc2ccccc2)NC(=O)OCc2ccccc2)cc1 (stereo partly specified) | 2% | . | . | -8% | -2% | 0%
O=C(COC(=O)c1ccccc1Nc1ccccc1)NCc1ccco1 | ? | 1.2e-07M* | 1.5e-07M* | ? | -25% | 21%
CC1(O)C(=O)C=C2C=C(CCCCOCc3ccccc3)OC=C2C1=O (stereo unspecified) | -16%[11.4 µM] | . | . | . | -9%[11.4 µM] | 4%[11.5 µM]
COC(=O)c1ccc(CSc2ccc3nnc(-c4cccnc4)n3n2)o1 | 10% | . | . | ? | -11% | 2%
C=CCn1c(SCC(=O)OC)nc2sc3c(c2c1=O)CCN(C)C3 | . | 5.1e-08M* | 6.2e-08M* | . | . | .
CCOC(=O)N1CCC(N2Cc3cccc(C(=O)Nc4ccc(OC)c(OC)c4)c3C2=O)CC1 | -3% | . | . | ? | 1% | 2%
CC1CN(c2nc3ccccn3c(=O)c2/C=C(\C#N)S(=O)(=O)c2ccccc2)CC(C)O1 (stereo unspecified) | 2% | i | i | ? | 5% | 7%
O=C(Cn1nnc(-c2ccncc2)n1)N(C1CCCCC1)C1CCCCC1 | 3% | i | i | -22% | 19% | -1%
CN=c1scc(C)n1/N=C/c1ccc(O)cc1O | -26% | 3.8e-08M* | 3.3e-08M* | 5% | -21% | 0%
O=C(Cn1cnc2c(cnn2-c2ccccc2)c1=O)NCCc1ccccc1 | 6% | i | i | -4% | 11% | 2%
Cc1nc(/N=C(\N)Nc2ccccc2)nc2ccccc12 | . | 1.8e-07M* | 2e-07M* | . | . | .
Cn1cnnc1SCC(=O)Nc1sc2c(c1C(N)=O)CCC2 | 16µM* | i | i | 11% | 13µM* | 3%
COc1ccc(CNc2ccnc(-c3ccoc3)n2)c(OC)c1 | 0% | i | i | ? | ? | 6%
SMILES | HSD17B inhib | 4-MU autofl | A350 fluor | CRE-bla Fsk | HADH2 inhib | AID923
O=C(Nc1nnc(C2CCCO2)s1)c1cccs1 (stereo unspecified) | 25µM* | 2.9e-08M* | 2.9e-08M* | 4% | ? | 3%
CC(=O)N1CCN(c2ccc(NCc3ccc(C)cc3)cc2)CC1 | 5% | i | i | 8% | 7% | 1%
CC(C)C[C@@H](CC(=O)N[C@@H](CCC(=O)O)CC(=O)O)NC(=O)[C@@H]1CCCC[C@H]1NC(=O)C[C@@H](NC(=O)C[C@H](CO)NC(=O)[C@@H]1CNCC[C@H]1N)C(C)C | . | . | . | -10% | 31% | .
Cc1sc2ncnc(SCc3ccco3)c2c1C | -19% | i | i | 25% | -14% | 1%
O=C1c2oc3ccc(Cl)cc3c(=O)c2C(c2cccnc2)N1Cc1ccco1 (stereo unspecified) | -16% | 1.1e-08M* | 1.1e-08M* | 13% | ? | 3%
COCC1C2CC[C@H]3C(OCc4ccc(OC)cc4)OC[C@]4(C)[C@H]3C2=C(CN4C(=O)OC(C)(C)C)[C@H](C)C1COC (stereo partly specified) | 2% | . | . | -11% | 2% | -3%
NCC(=O)Nc1ccccc1 | 0%[11.4 µM] | i | i | -7%[7.6 µM] | -1%[11.4 µM] | -1%[11.5 µM]
CCOc1cc(S(=O)(=O)NCC2OCCc3ccccc32)c(OCC)cc1-n1cnnn1 (stereo unspecified) | 25µM* | i | i | 17% | ? | 0%
Cc1cc(N2CCN(C)CC2)n2nc(-c3ccc(Cl)cc3)nc2n1 | 3%[11.4 µM] | i | i | 10%[7.6 µM] | 24%[11.4 µM] | 1%[11.5 µM]
CCOC(=O)[C@@H](O)Cc1cnc2ccccc2n1 | -4%[11.4 µM] | i | i | 10%[7.6 µM] | -5%[11.4 µM] | 1%[11.5 µM]
Cc1cc(N2CCN(C(=O)c3ccco3)CC2)n2ncnc2n1 | -6% | i | i | ? | -1% | -1%
Cc1cc(NC(=O)CSc2ccc3nnc(-c4ccccc4)n3n2)no1 | ? | ? | 1.1e-08M* | 19% | -6% | -2%
C[C@@H](Cc1ccccc1)Nc1ncnc2c1ncn2[C@@H]1O[C@@H](CO)[C@H](O)[C@@H]1O | -4% | i | i | -7% | 9% | -6%
Cc1c(C(=O)Nc2ccc3oc(-c4cccnc4)nc3c2)oc2ccccc12 | 13µM* | 5.1e-08M* | 3.5e-08M* | 2.5µM* | -186% | 0%
O=C(COC(=O)COc1ccc(Nc2ccccc2)cc1)NCc1ccco1 | -18% | i | i | -7% | -6% | 1%
COc1cc(-c2noc(-c3cccs3)n2)cc(OC)c1OC | -3% | i | ? | 10µM* | 8% | 3%
C=CCSC1=N/C(=C\C=C\c2ccco2)C(=O)S1 | 16µM* | . | . | -10% | 7.9µM* | 1%
CCOC(=O)CSc1nc(-c2ccc3c(c2)OCO3)ccc1C#N | . | 1.2e-07M* | 1.1e-07M* | . | . | .
CCn1cc(C2Nc3ccccc3C(=O)N2O)c(C)n1 (stereo unspecified) | -4% | ? | ? | -11% | -3% | -2%
O=c1cc(-c2ccccc2)nc2n1Cc1ccccc1-2 | -1% | i | i | ? | 12% | 0%
